# Values without a mark were called inactive. Activity calls are given as the source filed them. Calls come from the whole dose curve; as a rule, active = well fitted curve in the direction sought with a large enough effect in the repeat runs; inconclusive = weak or mixed curves; inactive = flat fitted curve, though single readings scatter.
# Experiment: qHTS assay to test for compound auto fluorescence at 535 nm (green) in HepG2 cell free culture (AID 720686)
# Details: Cell-free medium, green autofluorescence 485/535 nm; series mostly up to 91.3 µM; fluorescence, % of fluorescein control: at the top concentration
# % is set by controls: 0 for no effect and ±100 for the full control effect.
Compound,"fluorescence, % of fluorescein control",outcome
O=C(O)/C=C/c1cnc[nH]1,-0.0769%,–
Cc1occc1S,0.0388%,–
CC(C)CCCCCCOC(=O)c1ccc(C(=O)OCCCCCCC(C)C)c(C(=O)OCCCCCCC(C)C)c1,-0.0183%,–
O=c1[nH]cnc2ccccc12,-0.131% [at 95.7 µM],–
CCN(CC)CCOc1ccc2c(c1)C(=O)c1cc(OCCN(CC)CC)ccc1-2,-0.0673% [at 46 µM],–
CC(=O)OCCc1ccccc1,-0.0137%,–
CCCCCCCCCCCCC(=O)O,0.0066%,–
CC(C)c1ccc2c(C(C)C)cc(C(C)C)c(S(=O)(=O)O)c2c1,-0.0152% [at 95.7 µM],–
CCN1CCC[C@H]1CNC(=O)c1c(OC)ccc(Br)c1OC,0.003% [at 46 µM],–
O=CNc1ccccc1,-0.011%,–
Cc1cccc(Oc2ccccc2)c1,0.0333%,–
O=C(O)[C@@H]1[C@H]2C[C@H]3c4[nH]c5ccccc5c4CCN3C[C@@H]2CC[C@@H]1O,0.287% [at 18.6 µM],–
O=C(O)Cc1cc(I)c(Oc2ccc(O)c(I)c2)c(I)c1,–,inactive
O=c1c2ccccc2nnn1CCl,0.0298%,–
O=C(NN1CCCC1)NS(=O)(=O)c1ccc(Cl)cc1,-0.0863% [at 46 µM],–
C[C@@H](C1=C(CCN(C)C)Cc2ccccc21)c1ccccn1,-0.167% [at 46 µM],–

Compound,"fluorescence, % of fluorescein control",outcome
CC(=O)N(O)CCCCCNC(=O)CCC(=O)N(O)CCCCCNC(=O)CCC(=O)N(O)CCCCCN,0.169% [at 18.6 µM],–
CCN(CC)CCOC(=O)C1(c2ccccc2)CCCC1,0.0919% [at 46 µM],–
CC(C)(C)c1ccc(OCC2CO2)cc1 (configuration not stated),-0.0824% [at 95.7 µM],–
Cc1ccccn1,–,inactive
CCOc1ccc(NC(=O)CC(C)=O)cc1,-0.129%,–
CC(=O)/C=C/C1C(C)=CCCC1(C)C (configuration not stated),-0.0145%,–
CCCCOC(=O)/C=C\C(=O)OCCCC,0.0139% [at 95.7 µM],–
N#CCCNCCC#N,0.0786% [at 95.7 µM],–
CCCOc1ccc2nc(NC(=O)OC)[nH]c2c1,-0.0616% [at 46 µM],–
O=C1c2cccc(O)c2C(=O)c2c(O)cc(CO)cc21,-0.0383%,–
CCOC(=O)C1=NN(c2ccccc2)C(=O)C1,-0.0312%,–
CC(=O)SCc1ccco1,0.134%,–
Cc1ccccc1N=Nc1ccc(N=Nc2c(O)ccc3ccccc23)c(C)c1,0.0741% [at 46 µM],–
CN(C(=O)CCCOc1ccc2[nH]c(=O)ccc2c1)C1CCCCC1,-0.0317% [at 46 µM],–
Cc1ccc(C(=O)C(C)CN2CCCCC2)cc1 (configuration not stated),–,inactive
O=C(O)Cn1c(C(=O)Nc2nc(-c3ccccc3Cl)cs2)cc2ccccc21,0.004% [at 46 µM],–

# Source: PubChem BioAssay (Tox21)
